Counter-ions that a name gives are not always drawn. ± gives the standard deviation of the averaged measurements. Whole data set: some 1,300 compounds, median “normalised cell viability” near 1, cut for the lowest 2% near 0.15. This is one part of a sample in which the lowest values are shown more often than they occur.
Tested on: V-C8 + BRCA2 (BRCA2-proficient hamster cells)
Test: normalised cell viability (fraction of plate median); higher = more viable cells (less toxic)
Conditions: 5 µM
In short: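 Cell viability was measured with a resazurin assay, normalised to the plate median (modified robust per cent of sample) and averaged over triplicate wells. Hamster V-C8 cells lacking BRCA2 and V-C8 cells with BRCA2 restored were seeded in 96-well plates. After 24 h, library drugs from 10 mM DMSO stocks were added at a final 5 μM in 100 μl medium and left for 3 days (screen 1) or 6 days (screen 2), with solvent-only wells alongside.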

Row | SMILES | normalised cell viability (treatment time: 3 days) | normalised cell viability (treatment time: 6 days)
1 | OCC(O)CN1CCN(c2ccccc2)CC1 (racemic) [Dropropizine (R,S)] | 1.07 ± 0.041 | 0.9583 ± 0.0092
2 | CS(=O)(=O)c1ccc([C@@H](O)[C@@H](CO)NC(=O)C(Cl)Cl)cc1 [Thiamphenicol] | 0.9701 ± 0.0087 | 0.927 ± 0.02
3 | Cc1nnc(SCC2=C(C(=O)O)N3C(=O)[C@@H](NC(=O)Cn4cnnn4)[C@H]3SC2)s1 [Cefazolin sodium salt] | 1.1 ± 0.034 | 1.01 ± 0.12
4 | COc1cccc2c1C(=O)c1c(O)c3c(c(O)c1C2=O)C[C@@](O)(C(=O)CO)C[C@@H]3O[C@H]1C[C@H](N)[C@@H](O)[C@H](C)O1 [Epirubicin hydrochloride] | 0.136 ± 0.0036 | 0.153 ± 0.024
5 | O=C1NCC2(CCN(CCc3ccccc3)CC2)O1 [Fenspiride hydrochloride] | 1.03 ± 0.051 | 1.06 ± 0.068
6 | CC(=O)OC[C@H]1O[C@@H]([S-])[C@H](OC(C)=O)[C@@H](OC(C)=O)[C@@H]1OC(C)=O.CCP(CC)CC.[Au+] [Auranofin] | 0.126 ± 0.0085 | 0.128 ± 0.012
7 | O=C(CCCCC(=O)Nc1c(I)cc(I)c(C(=O)O)c1I)Nc1c(I)cc(I)c(C(=O)O)c1I [Iodipamide] | 1.07 ± 0.05 | 1.02 ± 0.06
8 | CC(=O)NC[C@H]1CN(c2ccc(N3CCOCC3)c(F)c2)C(=O)O1 [Linezolid] | 1.06 ± 0.11 | 1.04 ± 0.04
9 | COC(=O)Nc1nc2cc(C(=O)c3ccc(F)cc3)ccc2[nH]1 [Flubendazol] | 0.168 ± 0.017 | 0.167 ± 0.0085
10 | CCCN(CCC)C(=O)C(CCC(=O)O)NC(=O)c1ccccc1 (stereo not drawn) [Proglumide] | 0.993 ± 0.11 | 0.986 ± 0.14
11 | CC(=O)[C@@]12O[C@](C)(c3ccccc3)O[C@@H]1C[C@H]1[C@@H]3CCC4=CC(=O)CC[C@]4(C)[C@H]3CC[C@@]12C [Algestone acetophenide] | 0.968 ± 0.025 | 1.07 ± 0.1
12 | O=C(CCCN1CC=C(n2c(=O)[nH]c3ccccc32)CC1)c1ccc(F)cc1 [Droperidol] | 1.05 ± 0.013 | 1.07 ± 0.015
13 | C[N+](C)(C)CCOC(N)=O [Carbachol] | 0.953 ± 0.043 | 1.01 ± 0.036
14 | CC(C)/N=c1\cc2n(-c3ccc(Cl)cc3)c3ccccc3nc-2cc1Nc1ccc(Cl)cc1 [Clofazimine] | 0.274 ± 0.021 | 0.346 ± 0.037
15 | CC[C@@H](CO)NCCN[C@@H](CC)CO [Ethambutol dihydrochloride] | 1.05 ± 0.058 | 1 ± 0.011
16 | CN1CCCC(CC2c3ccccc3Sc3ccccc32)C1 (stereo not drawn) [Metixene hydrochloride] | 0.867 ± 0.014 | 0.888 ± 0.012
17 | CCOC(=O)OC(C)OC1=C(C(=O)Nc2ccccn2)N(C)S(=O)(=O)c2ccccc21 (stereo not drawn) [Ampiroxicam] | 1 ± 0.034 | 0.994 ± 0.079
18 | COc1ccc(C2CNC(=O)C2)cc1OC1CCCC1 (stereo not given) [Rolipram] | 0.985 ± 0.037 | 1.15 ± 0.22

Row | SMILES | normalised cell viability (treatment time: 3 days) | normalised cell viability (treatment time: 6 days)
19 | CN(Cc1cc(Br)cc(Br)c1N)C1CCCCC1 [Bromhexine hydrochloride] | 0.949 ± 0.042 | 1.02 ± 0.072
20 | CCCCCN(CCCCC)C(=O)C(CCC(=O)O)NC(=O)c1ccc(Cl)c(Cl)c1 (stereo not drawn) [Lorglumide sodium salt] | 1 ± 0.032 | 1.04 ± 0.015
21 | Cc1ccc(Cl)c(Nc2ccccc2C(=O)O)c1Cl [Meclofenamic acid sodium salt monohydrate] | 1.02 ± 0.068 | 1.08 ± 0.084
22 | C[C@@H]1NC(=O)NC1=O [Methylhydantoin-5-(L)] | 0.988 ± 0.053 | 1.07 ± 0.046
23 | Cn1c(=O)c2c(ncn2C)n(C)c1=O [Caffeine] | 0.998 ± 0.053 | 0.996 ± 0.057
24 | Nc1c2c(nc3ccccc13)CCCC2 [Tacrine hydrochloride] | 0.905 ± 0.038 | 1.09 ± 0.014
25 | C[C@@H]1CN(c2c(F)c(N)c3c(=O)c(C(=O)O)cn(C4CC4)c3c2F)C[C@H](C)N1 [Sparfloxacin] | 1.027 ± 0.009 | 1.05 ± 0.056
26 | COC(=O)Nc1nc2cc(C(=O)c3ccccc3)ccc2[nH]1 [Mebendazole] | 0.163 ± 0.013 | 0.151 ± 0.0072
27 | O=C(Nc1ccc([N+](=O)[O-])cc1Cl)c1cc(Cl)ccc1O [Niclosamide] | 0.139 ± 0.0082 | 0.127 ± 0.0065
28 | Cc1cc(/C=C/c2ccc3cc(N(C)C)ccc3[n+]2C)c(C)n1-c1ccccc1 [Pyrvinium pamoate] | 0.144 ± 0.0086 | 0.171 ± 0.014
29 | Cn1cnc([N+](=O)[O-])c1Sc1ncnc2[nH]cnc12 [Azathioprine] | 0.93 ± 0.032 | 0.93 ± 0.045
30 | CO/N=C(\C(=O)N[C@@H]1C(=O)N2C(C(=O)O)=C(C[N+]3(C)CCCC3)CS[C@H]12)c1csc(N)n1 [Cefepime hydrochloride] | 0.933 ± 0.092 | 0.888 ± 0.098
31 | CO[C@H]1C[C@H](O[C@H]2[C@H](C)[C@@H](O[C@@H]3O[C@H](C)C[C@H](N(C)C)[C@H]3OC(C)=O)[C@@H](C)C[C@@]3(CO3)C(=O)[C@H](C)[C@@H](OC(C)=O)[C@@H](C)[C@@H](C)OC(=O)[C@@H]2C)O[C@@H](C)[C@@H]1OC(C)=O [Troleandomycin] | 1.08 ± 0.027 | 1.06 ± 0.04
32 | CNC[C@H](O)[C@@H](O)[C@H](O)[C@H](O)CO [Meglumine] | 0.938 ± 0.094 | 0.983 ± 0.037
33 | CN(C)CCC=C1c2ccccc2C=Cc2ccccc21 [Cyclobenzaprine hydrochloride] | 1.06 ± 0.062 | 1.08 ± 0.034
34 | CN(C/C=C/C#CC(C)(C)C)Cc1cccc2ccccc12 [Terbinafine] | 0.206 ± 0.0049 | 0.339 ± 0.031
35 | CS(=O)(=O)c1ccc(C2=C(c3ccccc3)C(=O)OC2)cc1 [Rofecoxib] | 1 ± 0.039 | 1.02 ± 0.06

Source: the supplement of paper PMC6609913
